# Assay results taken from publication PMC7862700, “An all-to-all approach to the identification of sequence-specific readers for epigenetic DNA modifications on cytosine”.
# What was measured:
# Test in all cases: DAPPL (digital affinity profiling via proximity ligation, sequencing); 10 mM Tris-HCl pH 7.5, 50 mM NaCl, 1 mM DTT, 4% glycerol, room temperature, 30 min; GST-TFs on glutathione beads, 16-mer random dsDNA library, 0.1% formaldehyde crosslink after washing; high values mean tight binding
# FLI1 = biological target: T1, FLI1 (Homo sapiens, UniProt Q01543 1-452); conditions: protein: recombinant; tags: N-terminal GST; dsDNA, one strand shown
# T1 sequence: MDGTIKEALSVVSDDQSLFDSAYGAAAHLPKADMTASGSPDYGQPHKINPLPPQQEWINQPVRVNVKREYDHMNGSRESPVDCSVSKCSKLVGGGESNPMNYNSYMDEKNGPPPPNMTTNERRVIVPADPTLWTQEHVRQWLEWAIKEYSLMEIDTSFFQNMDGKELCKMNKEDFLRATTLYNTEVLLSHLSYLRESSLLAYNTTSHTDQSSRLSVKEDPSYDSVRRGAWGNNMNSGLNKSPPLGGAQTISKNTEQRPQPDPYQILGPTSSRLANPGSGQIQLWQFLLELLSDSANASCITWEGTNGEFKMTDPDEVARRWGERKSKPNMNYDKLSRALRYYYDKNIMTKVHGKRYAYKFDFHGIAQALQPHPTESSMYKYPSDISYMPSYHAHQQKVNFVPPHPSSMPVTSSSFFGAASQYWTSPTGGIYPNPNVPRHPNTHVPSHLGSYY
# Method in brief: (§1)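 Human transcription factors carrying a GST fusion were produced in yeast, bound to glutathione beads, tagged with DNA barcodes and pooled together with a tag-only sample. Each pool was held with 200 nmole of a random double-stranded 16-mer DNA library in Tris/NaCl/DTT/glycerol buffer for 30 min at room temperature, then washed, crosslinked in 0.1% formaldehyde, proximity-ligated with BsaI/T4 ligase (1 h, 37 °C), PCR-amplified and sequenced on an Illumina NextSeq500. Binding signal is the read frequency of each hexamer for a given factor divided by its frequency in the tag-only sample.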
# ELK1 = biological target: T2, ELK1 (Homo sapiens, UniProt P19419 1-428); conditions: protein: recombinant; tags: N-terminal GST; dsDNA, one strand shown
# T2 sequence: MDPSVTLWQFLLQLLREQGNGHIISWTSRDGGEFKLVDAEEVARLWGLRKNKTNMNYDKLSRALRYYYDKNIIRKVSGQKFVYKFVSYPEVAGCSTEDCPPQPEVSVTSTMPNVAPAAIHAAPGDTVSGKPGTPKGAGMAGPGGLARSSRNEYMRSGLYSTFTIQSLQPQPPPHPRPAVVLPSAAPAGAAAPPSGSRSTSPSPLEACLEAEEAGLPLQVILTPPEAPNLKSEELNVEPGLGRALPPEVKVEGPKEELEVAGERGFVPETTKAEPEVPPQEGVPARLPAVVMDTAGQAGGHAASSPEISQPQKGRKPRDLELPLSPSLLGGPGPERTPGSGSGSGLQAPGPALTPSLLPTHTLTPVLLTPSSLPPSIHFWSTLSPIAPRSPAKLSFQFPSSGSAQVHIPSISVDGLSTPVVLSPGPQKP
# Method in brief: as §1
# GABPA = biological target: T3, GABPA (Homo sapiens, UniProt Q06546 1-454); conditions: protein: recombinant; tags: N-terminal GST; dsDNA, one strand shown
# T3 sequence: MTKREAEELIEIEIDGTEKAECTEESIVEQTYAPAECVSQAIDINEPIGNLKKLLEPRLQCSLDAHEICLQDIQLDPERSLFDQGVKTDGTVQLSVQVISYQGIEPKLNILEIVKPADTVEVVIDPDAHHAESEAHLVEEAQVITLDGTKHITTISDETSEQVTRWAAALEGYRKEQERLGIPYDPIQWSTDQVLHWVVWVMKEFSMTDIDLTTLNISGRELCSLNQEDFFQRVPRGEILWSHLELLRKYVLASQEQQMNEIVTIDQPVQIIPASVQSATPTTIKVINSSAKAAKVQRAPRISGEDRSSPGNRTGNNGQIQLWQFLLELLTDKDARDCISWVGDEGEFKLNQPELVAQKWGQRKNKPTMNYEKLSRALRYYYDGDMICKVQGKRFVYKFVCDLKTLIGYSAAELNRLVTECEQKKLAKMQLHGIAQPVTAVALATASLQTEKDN
# Method in brief: as §1
# ERG = biological target: T4, ERG (Homo sapiens, UniProt P11308 1-479); conditions: protein: recombinant; tags: N-terminal GST; dsDNA, one strand shown
# T4 sequence: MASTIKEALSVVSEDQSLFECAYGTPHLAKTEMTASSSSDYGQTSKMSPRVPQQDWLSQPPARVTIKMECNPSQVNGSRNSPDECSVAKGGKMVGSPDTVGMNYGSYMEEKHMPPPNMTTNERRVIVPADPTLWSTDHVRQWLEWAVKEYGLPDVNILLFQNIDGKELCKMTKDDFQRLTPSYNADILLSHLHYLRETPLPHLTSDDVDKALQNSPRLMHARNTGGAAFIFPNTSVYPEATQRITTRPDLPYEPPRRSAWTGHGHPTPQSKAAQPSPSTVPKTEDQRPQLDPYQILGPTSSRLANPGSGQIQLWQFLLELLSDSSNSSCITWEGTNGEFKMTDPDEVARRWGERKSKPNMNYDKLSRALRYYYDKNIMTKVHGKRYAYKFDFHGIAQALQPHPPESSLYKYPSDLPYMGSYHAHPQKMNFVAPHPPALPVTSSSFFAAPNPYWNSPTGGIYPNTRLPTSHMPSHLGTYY
# Method in brief: as §1
# ELF1 = ELF1 (Homo sapiens, UniProt P32519 1-619); conditions: protein: recombinant; tags: N-terminal GST; dsDNA, one strand shown
# Chain of ELF1 (P32519 whole entry): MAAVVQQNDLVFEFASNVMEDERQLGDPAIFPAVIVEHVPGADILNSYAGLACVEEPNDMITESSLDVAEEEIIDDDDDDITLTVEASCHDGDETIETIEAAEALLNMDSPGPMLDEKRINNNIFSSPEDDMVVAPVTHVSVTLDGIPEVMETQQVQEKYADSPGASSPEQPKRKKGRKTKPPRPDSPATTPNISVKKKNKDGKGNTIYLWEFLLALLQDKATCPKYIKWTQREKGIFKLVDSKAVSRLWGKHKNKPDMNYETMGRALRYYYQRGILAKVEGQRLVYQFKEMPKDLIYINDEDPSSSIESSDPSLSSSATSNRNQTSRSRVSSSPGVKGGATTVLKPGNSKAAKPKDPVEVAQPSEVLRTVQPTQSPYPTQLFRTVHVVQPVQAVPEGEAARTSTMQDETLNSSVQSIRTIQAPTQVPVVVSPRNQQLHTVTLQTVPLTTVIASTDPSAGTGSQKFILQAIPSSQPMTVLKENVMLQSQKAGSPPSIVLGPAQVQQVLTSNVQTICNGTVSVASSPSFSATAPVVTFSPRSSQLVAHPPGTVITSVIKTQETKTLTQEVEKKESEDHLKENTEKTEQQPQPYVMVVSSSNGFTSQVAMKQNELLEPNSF
# Method in brief: as §1
# EHF = biological target: T5, EHF (Homo sapiens, UniProt Q9NZC4 1-300); conditions: protein: recombinant; tags: N-terminal GST; dsDNA, one strand shown
# T5 sequence: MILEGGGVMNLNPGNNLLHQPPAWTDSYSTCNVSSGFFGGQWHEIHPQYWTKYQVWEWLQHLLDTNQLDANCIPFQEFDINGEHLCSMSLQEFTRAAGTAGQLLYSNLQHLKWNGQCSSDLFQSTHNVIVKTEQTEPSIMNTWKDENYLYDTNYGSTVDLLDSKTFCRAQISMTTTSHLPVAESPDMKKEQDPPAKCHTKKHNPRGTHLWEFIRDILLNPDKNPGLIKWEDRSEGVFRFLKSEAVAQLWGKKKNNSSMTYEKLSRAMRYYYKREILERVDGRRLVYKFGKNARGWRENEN
# Method in brief: as §1
# SPI1 = SPI1 (Homo sapiens, UniProt P17947 1-270); conditions: protein: recombinant; tags: N-terminal GST; dsDNA, one strand shown
# Method in brief: as §1
# SPIB = SPIB (Homo sapiens, UniProt Q01892 1-262); conditions: protein: recombinant; tags: N-terminal GST; dsDNA, one strand shown
# Chain of SPIB (Q01892 whole entry): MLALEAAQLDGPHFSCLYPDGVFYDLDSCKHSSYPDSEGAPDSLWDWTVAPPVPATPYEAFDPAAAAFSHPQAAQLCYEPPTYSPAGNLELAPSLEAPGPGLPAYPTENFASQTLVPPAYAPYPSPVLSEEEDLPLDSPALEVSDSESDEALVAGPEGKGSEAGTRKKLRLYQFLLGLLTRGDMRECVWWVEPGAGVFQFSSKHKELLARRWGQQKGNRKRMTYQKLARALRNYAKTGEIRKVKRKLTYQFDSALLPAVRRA
# Method in brief: as §1
# ELK3 = biological target: T6, ELK3 (Homo sapiens, UniProt P41970 1-407); conditions: protein: recombinant; tags: N-terminal GST; dsDNA, one strand shown
# T6 sequence: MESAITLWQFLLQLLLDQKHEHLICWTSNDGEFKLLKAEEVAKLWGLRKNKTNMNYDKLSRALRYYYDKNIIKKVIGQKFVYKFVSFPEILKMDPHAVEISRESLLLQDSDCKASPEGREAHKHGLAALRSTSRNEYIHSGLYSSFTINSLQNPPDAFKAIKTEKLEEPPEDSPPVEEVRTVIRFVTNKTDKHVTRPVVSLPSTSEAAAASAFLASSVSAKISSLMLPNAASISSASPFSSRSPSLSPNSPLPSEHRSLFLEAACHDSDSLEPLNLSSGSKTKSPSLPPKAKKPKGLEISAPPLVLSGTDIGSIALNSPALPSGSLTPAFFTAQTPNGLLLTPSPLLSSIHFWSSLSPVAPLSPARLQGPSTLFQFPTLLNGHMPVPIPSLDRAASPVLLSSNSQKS
# Method in brief: as §1
# FEV = biological target: T7, FEV (Homo sapiens, UniProt Q99581 1-238); conditions: protein: recombinant; tags: N-terminal GST; dsDNA, one strand shown
# T7 sequence: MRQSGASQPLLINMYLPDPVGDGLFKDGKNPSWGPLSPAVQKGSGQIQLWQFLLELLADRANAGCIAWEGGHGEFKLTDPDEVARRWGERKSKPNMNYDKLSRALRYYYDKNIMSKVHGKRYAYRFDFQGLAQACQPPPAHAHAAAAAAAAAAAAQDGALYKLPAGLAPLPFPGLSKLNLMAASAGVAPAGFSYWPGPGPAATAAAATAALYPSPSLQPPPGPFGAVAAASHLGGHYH
# Method in brief: as §1
# ETV5 = ETV5 (Homo sapiens, UniProt P41161 1-510); conditions: protein: recombinant; tags: N-terminal GST; dsDNA, one strand shown
# Chain of ETV5 (P41161 whole entry): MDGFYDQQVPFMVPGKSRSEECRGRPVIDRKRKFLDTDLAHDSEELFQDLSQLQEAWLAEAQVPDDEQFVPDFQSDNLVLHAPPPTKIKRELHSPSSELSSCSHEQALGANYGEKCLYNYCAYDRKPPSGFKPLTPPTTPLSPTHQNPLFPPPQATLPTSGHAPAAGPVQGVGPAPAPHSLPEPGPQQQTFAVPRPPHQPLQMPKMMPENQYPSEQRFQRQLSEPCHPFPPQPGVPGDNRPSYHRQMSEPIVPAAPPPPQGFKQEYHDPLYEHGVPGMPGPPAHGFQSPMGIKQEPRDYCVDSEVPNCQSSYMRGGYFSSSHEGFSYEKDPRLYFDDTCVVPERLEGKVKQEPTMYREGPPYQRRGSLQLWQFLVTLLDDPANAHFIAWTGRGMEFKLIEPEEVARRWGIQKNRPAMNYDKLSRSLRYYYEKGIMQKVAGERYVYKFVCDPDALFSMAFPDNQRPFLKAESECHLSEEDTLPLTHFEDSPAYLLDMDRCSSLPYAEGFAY
# Method in brief: as §1
# HSF1 = HSF1 (Homo sapiens, UniProt Q00613 1-529); conditions: protein: recombinant; tags: N-terminal GST; chain copies: 3; dsDNA, one strand shown
# Chain of HSF1 (Q00613 whole entry): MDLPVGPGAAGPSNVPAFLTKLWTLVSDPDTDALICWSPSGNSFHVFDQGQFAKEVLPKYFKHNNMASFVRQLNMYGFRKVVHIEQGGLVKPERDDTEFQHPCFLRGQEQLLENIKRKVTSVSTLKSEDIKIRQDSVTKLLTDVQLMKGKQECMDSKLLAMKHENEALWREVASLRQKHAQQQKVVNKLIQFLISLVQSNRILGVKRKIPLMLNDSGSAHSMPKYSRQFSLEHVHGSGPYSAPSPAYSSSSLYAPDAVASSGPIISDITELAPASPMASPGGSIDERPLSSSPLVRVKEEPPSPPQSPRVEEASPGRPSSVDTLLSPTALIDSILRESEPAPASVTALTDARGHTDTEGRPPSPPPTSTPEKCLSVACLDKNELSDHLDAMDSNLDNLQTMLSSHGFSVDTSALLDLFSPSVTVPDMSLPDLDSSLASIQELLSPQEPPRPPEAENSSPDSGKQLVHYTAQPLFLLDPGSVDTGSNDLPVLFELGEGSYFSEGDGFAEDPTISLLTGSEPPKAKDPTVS
# Method in brief: as §1
# SPIC = biological target: T8, SPIC (Homo sapiens, UniProt Q8N5J4 1-248); conditions: protein: recombinant; tags: N-terminal GST; dsDNA, one strand shown
# T8 sequence: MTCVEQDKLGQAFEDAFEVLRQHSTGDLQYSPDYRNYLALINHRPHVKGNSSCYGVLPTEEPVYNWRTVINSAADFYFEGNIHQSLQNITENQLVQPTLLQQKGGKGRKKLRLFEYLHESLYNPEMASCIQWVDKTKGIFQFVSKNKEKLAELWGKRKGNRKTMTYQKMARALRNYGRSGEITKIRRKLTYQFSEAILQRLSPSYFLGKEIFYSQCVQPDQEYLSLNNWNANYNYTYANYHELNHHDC
# Method in brief: as §1
# ELF4 = ELF4 (Homo sapiens, UniProt Q99607 1-663); conditions: protein: recombinant; tags: N-terminal GST; dsDNA, one strand shown
# Chain of ELF4 (Q99607 whole entry): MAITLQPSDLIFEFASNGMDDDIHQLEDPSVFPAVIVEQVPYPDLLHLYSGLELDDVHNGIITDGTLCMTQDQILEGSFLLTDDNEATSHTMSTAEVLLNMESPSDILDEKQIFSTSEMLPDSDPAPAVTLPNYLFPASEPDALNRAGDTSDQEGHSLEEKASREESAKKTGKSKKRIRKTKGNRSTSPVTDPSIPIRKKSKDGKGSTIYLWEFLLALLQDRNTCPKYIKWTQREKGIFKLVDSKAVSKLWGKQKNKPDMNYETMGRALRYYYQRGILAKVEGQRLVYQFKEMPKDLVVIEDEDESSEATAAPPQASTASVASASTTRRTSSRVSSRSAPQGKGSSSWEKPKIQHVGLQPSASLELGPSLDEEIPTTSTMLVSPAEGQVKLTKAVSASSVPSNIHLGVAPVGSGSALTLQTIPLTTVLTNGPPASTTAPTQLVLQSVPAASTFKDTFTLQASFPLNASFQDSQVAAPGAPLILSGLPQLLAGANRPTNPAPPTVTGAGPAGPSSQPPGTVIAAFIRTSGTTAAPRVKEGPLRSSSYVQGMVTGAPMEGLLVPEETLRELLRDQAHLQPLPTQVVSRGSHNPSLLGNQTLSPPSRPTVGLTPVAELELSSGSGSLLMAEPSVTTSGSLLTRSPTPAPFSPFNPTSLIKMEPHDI
# Method in brief: as §1
# ELK4 = biological target: T9, ELK4 (Homo sapiens, UniProt P28324-2 1-405); conditions: protein: recombinant; tags: N-terminal GST; dsDNA, one strand shown
# T9 sequence: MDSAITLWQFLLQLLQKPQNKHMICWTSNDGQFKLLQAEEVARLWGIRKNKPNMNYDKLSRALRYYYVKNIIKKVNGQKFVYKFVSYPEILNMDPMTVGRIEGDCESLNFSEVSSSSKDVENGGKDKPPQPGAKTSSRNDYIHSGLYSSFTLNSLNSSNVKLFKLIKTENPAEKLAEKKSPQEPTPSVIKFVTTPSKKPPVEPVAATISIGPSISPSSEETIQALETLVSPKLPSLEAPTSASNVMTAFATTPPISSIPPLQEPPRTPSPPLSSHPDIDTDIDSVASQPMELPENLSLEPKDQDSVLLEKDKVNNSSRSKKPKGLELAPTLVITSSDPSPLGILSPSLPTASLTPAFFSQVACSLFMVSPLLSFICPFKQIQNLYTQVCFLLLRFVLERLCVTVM
# Method in brief: as §1
# ETV2 = biological target: T10, ETV2 (Homo sapiens, UniProt O00321 1-342); conditions: protein: recombinant; tags: N-terminal GST; dsDNA, one strand shown
# T10 sequence: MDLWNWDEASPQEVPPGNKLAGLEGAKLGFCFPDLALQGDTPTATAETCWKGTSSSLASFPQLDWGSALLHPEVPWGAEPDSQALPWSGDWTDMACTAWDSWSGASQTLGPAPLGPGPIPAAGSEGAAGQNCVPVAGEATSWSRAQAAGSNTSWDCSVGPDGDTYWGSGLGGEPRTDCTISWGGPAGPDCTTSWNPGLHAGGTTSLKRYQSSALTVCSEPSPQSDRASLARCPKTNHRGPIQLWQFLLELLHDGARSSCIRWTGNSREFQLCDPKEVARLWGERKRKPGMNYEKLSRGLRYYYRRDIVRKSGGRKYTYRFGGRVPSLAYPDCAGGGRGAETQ
# Method in brief: as §1
# ETV1 = ETV1 (Homo sapiens, UniProt P50549 1-477); conditions: protein: recombinant; tags: N-terminal GST; dsDNA, one strand shown
# Chain of ETV1 (P50549 whole entry): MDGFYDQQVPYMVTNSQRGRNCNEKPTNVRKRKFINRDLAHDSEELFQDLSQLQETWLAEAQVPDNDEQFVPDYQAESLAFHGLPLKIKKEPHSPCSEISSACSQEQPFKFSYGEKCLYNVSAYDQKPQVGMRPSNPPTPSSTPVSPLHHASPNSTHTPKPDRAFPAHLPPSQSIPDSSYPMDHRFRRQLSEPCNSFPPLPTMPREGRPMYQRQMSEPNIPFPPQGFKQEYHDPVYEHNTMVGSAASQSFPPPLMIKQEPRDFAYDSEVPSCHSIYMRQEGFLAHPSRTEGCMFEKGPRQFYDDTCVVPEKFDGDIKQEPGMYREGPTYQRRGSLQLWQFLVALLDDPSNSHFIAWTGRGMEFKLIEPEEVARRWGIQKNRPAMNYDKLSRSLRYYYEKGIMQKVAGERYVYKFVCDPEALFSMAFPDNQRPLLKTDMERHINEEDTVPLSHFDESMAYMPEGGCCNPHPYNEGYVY
# Method in brief: as §1
sequence,measurement,setting,value
TGCGCG,binding signal,FLI1,"1.02 fold enrichment (6-mer frequency, TF over GST control)"
same,binding signal,ELK1,"1.05 fold enrichment (6-mer frequency, TF over GST control)"
same,binding signal,GABPA,"1.02 fold enrichment (6-mer frequency, TF over GST control)"
same,binding signal,ERG,"1.04 fold enrichment (6-mer frequency, TF over GST control)"
same,binding signal,ELF1,"1.02 fold enrichment (6-mer frequency, TF over GST control)"
same,binding signal,EHF,"1.16 fold enrichment (6-mer frequency, TF over GST control)"
same,binding signal,SPI1,"1.16 fold enrichment (6-mer frequency, TF over GST control)"
same,binding signal,SPIB,"1.06 fold enrichment (6-mer frequency, TF over GST control)"
same,binding signal,ELK3,"1.11 fold enrichment (6-mer frequency, TF over GST control)"
same,binding signal,FEV,"1.07 fold enrichment (6-mer frequency, TF over GST control)"
same,binding signal,ETV5,"1.07 fold enrichment (6-mer frequency, TF over GST control)"
same,binding signal,HSF1,"1.15 fold enrichment (6-mer frequency, TF over GST control)"
same,binding signal,SPIC,"1.05 fold enrichment (6-mer frequency, TF over GST control)"
same,binding signal,ELF4,"1.05 fold enrichment (6-mer frequency, TF over GST control)"
same,binding signal,ELK4,"1.16 fold enrichment (6-mer frequency, TF over GST control)"
same,binding signal,ETV2,"1.13 fold enrichment (6-mer frequency, TF over GST control)"
same,binding signal,ETV1,"1.19 fold enrichment (6-mer frequency, TF over GST control)"
